Screens deposited in PubChem BioAssay by National Center for Advancing Translational Sciences (NCATS).
Sampled rows, rich in hits. Any-hit rate of the full collection: about 3%.
IP6K1 inh = blocks human inositol hexakisphosphate kinase 1; Q92551; AID 1645851; activity change, % (series mostly up to about 58 µM); 140,000 compounds, 0.81% hits; IP6K1 kinase, ADP-Glo luminescence, 2 h; stronger effect = lower value; in the data active = activity change below about -25%
Target sequence (Q92551 whole entry, looked up): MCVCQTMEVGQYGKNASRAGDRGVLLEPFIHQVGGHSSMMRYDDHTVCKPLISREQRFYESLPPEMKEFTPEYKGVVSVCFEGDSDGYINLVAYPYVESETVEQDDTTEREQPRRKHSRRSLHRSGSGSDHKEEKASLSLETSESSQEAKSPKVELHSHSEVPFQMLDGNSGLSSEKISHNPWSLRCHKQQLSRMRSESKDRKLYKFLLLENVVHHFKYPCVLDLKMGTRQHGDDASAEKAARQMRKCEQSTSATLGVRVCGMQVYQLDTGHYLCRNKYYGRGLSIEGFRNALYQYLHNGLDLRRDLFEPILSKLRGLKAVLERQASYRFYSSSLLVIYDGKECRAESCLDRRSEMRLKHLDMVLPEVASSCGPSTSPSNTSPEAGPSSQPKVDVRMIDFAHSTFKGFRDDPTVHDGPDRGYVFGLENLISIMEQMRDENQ
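ADP-Glo luminescence measures ADP made by human IP6K1 during a 2 h RT reaction with ATP/IP6 (mix at 1.3 mM/130 uM); top library doses 57.5 and 19.1 uM final.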
KDM5B inhibitor = blocks human KDM5B histone demethylase activity; Q9UGL1; KDM5B demethylase, FDH-coupled NADH fluorescence (FDH is formaldehyde dehydrogenase); Potency, µM (titrated, usually from 57.7 µM), actives largely listed as inhibitors; 220,000 compounds, 2.6% hits; also: nearly all actives have a fitted effect of over 70% in size
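Here, H3K4me3 peptide (12.5 µM in substrate mix) is demethylated by KDM5BΔAP, 200 nM final, after 10 min compound exposure. Formaldehyde product is coupled through FDH (0.25 U/mL in mix) to NADH fluorescence; 30-min ΔRFU feeds dose-response curves.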
SNCA viab count = counter-screen for SNCA expression inhibitors: cell viability. HEK-293-SNCA-luc viability, GF-AFC fluorescence, 24 h. Potency, µM (series often up to 57.1 µM), actives largely listed as cytotoxic. 150,000 compounds, 0.12% hits; also: nearly all actives have a fitted effect of over 30% in size
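Cytotoxicity counterscreen: after 24 h compound treatment of genome-edited SNCA-luciferase HEK-293 cells, live-cell protease substrate GF-AFC read by fluorescence after 30 min; activity scaled between DMSO (0%) and medium-only (-100%), curves Hill-fitted.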
SNCA expr inhib = SNCA gene expression inhibition; Potency, µM (highest dose often 57.2 µM), most hits filed as inhibitors; 140,000 compounds, 0.17% hits; HEK-293 SNCA-luciferase knock-in, luminescence, 24 h; also: nearly all actives have a fitted effect of over 45% in size
Large screens that a line does not name were inactive. Unless noted, calls follow the shape of the dose curve; as a rule, active = well fitted curve in the direction sought with a large enough effect; inconclusive = small, poorly fitted or top-dose-only effect, or another doubt; inactive = no such curve, though single readings can be large; an effect the other way counts as inactive or inconclusive.

COC[C@@H]1CCCN1Cc1cn(-c2ccccc2)nc1-c1ccc(OC)cc1F	none
COc1ccc(-c2cc3c(=O)n(CCNC(=O)c4ccccc4C)ccn3n2)cc1	KDM5B inhibitor 20µM
CCc1cccc(NC(=O)N2CCc3c(c4cc(F)ccc4n3C)C2)c1	KDM5B inhibitor 25µM, SNCA expr inhib inconclusive
Cc1nn2c(c1-c1ccccc1OCc1ccccc1)N(CC1CC1)CCC2	KDM5B inhibitor 35µM, SNCA viab count 10µM, SNCA expr inhib inconclusive
COc1ccccc1C(=O)NCCNC(=O)c1cccc(-c2ccsc2)c1	none (no result: KDM5B inhibitor)
O=C1CC(c2ccccc2)N(C(=O)CNC(=O)c2ccc3cc[nH]c3c2)CCCCCN1 (stereo not given)	KDM5B inhibitor 25µM
O=C(NOCC(O)CO)c1ccc(F)c(F)c1Nc1ccc(I)cc1F (stereo not given)	none (no result: KDM5B inhibitor, SNCA expr inhib)
O=C(Nc1ccc2ncnc(N3CCCCC3)c2c1)c1ccsc1	SNCA viab count inconclusive
O=C(NCc1cccnc1)c1cccnc1N1CC2CC(C1)[C@H]1CCCC(=O)N1C2 (stereo not given in full)	KDM5B inhibitor 28.2µM
Cc1ccc(C(=O)NC2CCN(c3cc(-c4ccccc4)[nH]n3)C2)cc1 (stereo not given)	KDM5B inhibitor 14µM
O=S(=O)(N[C@H]1CO[C@H]2[C@@H]1OC[C@@H]2Nc1nccc(-c2cccs2)n1)c1cccs1	KDM5B inhibitor 22µM
COc1cccc(-c2ccc(C(=O)NCCNC(=O)c3ccccc3)cc2)c1	none (no result: KDM5B inhibitor, SNCA viab count, SNCA expr inhib)
COc1ccc2c(c1)C(C[C@H]1CN(C(=O)C3CCC3)CC[C@H]1CC(=O)O)=NCC2	KDM5B inhibitor 35µM
COc1ccc(-c2cc(N3CCCC(NC(=O)c4ccc(N(C)C)cc4)C3)n[nH]2)cc1 (stereo not given)	KDM5B inhibitor 25µM
COc1ccc(C(CC(=O)O)NC(=O)c2ccccc2Br)cc1 (stereo not given)	none (no result: IP6K1 inh, SNCA viab count, SNCA expr inhib)
COCCC1(NS(=O)(=O)c2ccccc2)CCN(S(C)(=O)=O)CC1	none
CN1CC2(CCCN(CC3CC3)C2)c2cc(C(=O)NCCc3ccccc3)ccc21 (stereo not given)	KDM5B inhibitor 35.5µM
CC(C)COC(=O)c1nc2ccccc2nc1NCc1ccc2c(c1)OCO2	none (no result: IP6K1 inh, SNCA viab count, SNCA expr inhib)
COc1ccc(-c2ccc(C(=O)NCC3CC3)cc2)nn1	none (no result: KDM5B inhibitor, SNCA viab count, SNCA expr inhib)
Cc1nc2ncccn2c1C(=O)N1CCC2(CCCN(C)C2=O)C1 (stereo not given)	KDM5B inhibitor 28.2µM
Cc1cccc(-c2cccc(CN3CCC(NC(=O)Nc4ccc(Cl)cc4)CC3)c2)c1	SNCA viab count inconclusive, SNCA expr inhib 20µM (no result: KDM5B inhibitor)
COc1ccc(-c2cc(-c3cccnc3)cn3cncc23)cc1	KDM5B inhibitor 40µM
O=C(NCc1ccccn1)c1ccc(C2CCCCC2)cc1	none (no result: IP6K1 inh, SNCA viab count, SNCA expr inhib)
O=C(c1nc(-c2ccc(F)cc2)c2ccccn12)N1CCN(c2ncccn2)CC1	KDM5B inhibitor 28µM
C=CCCC(CN1CCCOCC1)Oc1ccc2cccc(OC)c2n1 (stereo not given)	KDM5B inhibitor 31.6µM
O=C(Cn1c(=O)oc2ccccc21)NCC1Cn2cccc2CN1Cc1ccccc1 (stereo not given)	none (no result: KDM5B inhibitor)
COCCCNc1nc2c(S(=O)(=O)c3ccccc3)nnn2c2ccccc12	KDM5B inhibitor 79µM
Cc1cn2nc(C(=O)NC(C)c3ccccc3)cc2c(N2CCSCC2)n1 (stereo not given)	KDM5B inhibitor inconclusive
CCCNc1cc(N2CCC(CCC(=O)Nc3cccc(C)c3)CC2)ncn1	SNCA expr inhib 2µM
O=C(c1ccc2cc[nH]c2c1)N1CCc2c(nc3cc(-c4ccccc4)[nH]n3c2=O)C1	KDM5B inhibitor 28µM
CCOC(=O)C(NC(=O)c1cccnc1)(Nc1cc(Cl)ccc1OC)C(F)(F)F (stereo not given)	none (no result: IP6K1 inh, SNCA viab count, SNCA expr inhib)
CN(C)C[C@@H]1CN(c2ncccn2)C[C@H]1NC(=O)c1cnn(C)c1	KDM5B inhibitor 28µM
C#CCNC(=O)c1nc(-c2cccc(F)c2)c2cnccn12	KDM5B inhibitor 35.5µM
CCC(=O)N1CC(C(=O)N2CCN(c3ccccn3)CC2)C2(CCOCC2)C1 (stereo not given)	KDM5B inhibitor 32µM
CCC1CN(c2ccc(-c3nc(-c4ccc(OC)cc4)no3)cn2)CCN1C (stereo not given)	KDM5B inhibitor inconclusive
COc1cc(-c2nc(-c3c(C)noc3C)cc3c2cc(C)n3CCN(C)C)ccn1	KDM5B inhibitor 32µM
CCC(=O)N1CCN(c2nc3c(s2)CC(C(=O)NCc2ccc(C)o2)CC3)CC1 (stereo not given)	KDM5B inhibitor 25.1µM
Cc1noc(-c2ccn3c(CNC(=O)c4ccc(F)cc4Cl)nnc3c2)n1	none
COc1ccc(-c2ccc(C(=O)N3Cc4[nH]cnc4CC3C(=O)O)o2)cc1 (stereo not given)	KDM5B inhibitor 28µM
Cc1ccc(CN2CCC3(CC2)CCN(Cc2ccco2)CC3CO)s1 (stereo not given)	none
Cc1ccc(C)c(C(C)NC(=O)Nc2ccccc2Br)c1 (stereo not given)	none (no result: IP6K1 inh, SNCA viab count, SNCA expr inhib)
COc1cccc(-c2ccc(CN3CCCC(N[S+](=O)([O-])c4cccs4)C3)cc2)c1 (stereo not given)	none (no result: KDM5B inhibitor)
O[C@H]1[C@H](NCc2ccncc2)[C@H]2CO[C@H](O2)[C@@H]1N1CCN(c2ccccc2)CC1	KDM5B inhibitor 22.4µM
CCC(C)NC(=O)N1CCC2(CC1)NC(=O)c1ccccc1O2 (stereo not given)	none (no result: IP6K1 inh, SNCA viab count, SNCA expr inhib)
O=C1COc2ccccc2CCNC(=O)[C@H](Cc2ccc(OCCOCc3ccccc3)cc2)N1	none (no result: KDM5B inhibitor, SNCA viab count, SNCA expr inhib)
Cc1nn(-c2ccccc2)c2c1C(C(C)C)N(C1CN(C(=O)c3ccccc3F)C1)C2=O (stereo not given)	none (no result: KDM5B inhibitor, SNCA viab count, SNCA expr inhib)
CCCc1nc2ccccc2n1CC(O)c1ccc(F)cc1 (stereo not given)	none (no result: IP6K1 inh, SNCA viab count, SNCA expr inhib)
CC(Oc1ccccc1)C(=O)N1CCC(n2cc(-c3nc(-c4ccccc4)no3)nn2)CC1 (stereo not given)	SNCA viab count inconclusive, SNCA expr inhib inconclusive
Cc1cccc2c1O[C@H]1[C@H](C(N)=O)CN(C(=O)c3ccc(C(F)(F)F)cc3)[C@@H]21	none (no result: KDM5B inhibitor, SNCA viab count, SNCA expr inhib)
Cc1ccc(-c2cc(C(=O)Nc3cccc(CO)c3)c3ccccc3n2)cc1	none (no result: IP6K1 inh, SNCA viab count, SNCA expr inhib)
COc1cc2c(cc1OC)C(C[C@H]1CN(C(=O)c3ccc4c(c3)OCO4)CC[C@H]1CC(=O)O)=NCC2	KDM5B inhibitor 31.6µM
COc1ccc(/C=C/c2ccc3c(c2)C(=O)N2CC[C@H](NC(=O)CCC(=O)O)[C@H]2C(=O)N3)cc1	KDM5B inhibitor 28µM
Cc1cccc(-c2[nH]ncc2CNC(=O)c2cccc(N(C)C)c2)c1	KDM5B inhibitor 28µM
CCOC(=O)[C@@H]1[C@@H](O)C(=O)N(Cc2ccccc2)C12CCN(C(=O)c1ccc(C(C)(C)C)cc1)CC2	none (no result: KDM5B inhibitor, SNCA viab count, SNCA expr inhib)
CC(C)N1CCN(c2ccc3nnc(C4CCC4)n3n2)CC1	KDM5B inhibitor 28.2µM
O=C1COCC2(CN(Cc3ccsc3)C2)CN1Cc1cccc(OC(F)(F)F)c1	none
COc1ccc(-c2ccnc3nc(CCc4ccccc4)nn23)c(F)c1	KDM5B inhibitor 28.2µM
Cc1nnc2ccc(N3CCN(C(=O)c4ccc(Cl)cc4)CC3)nn12	none (no result: KDM5B inhibitor, SNCA viab count, SNCA expr inhib)
CC(=O)N1CCCN(C(=O)c2cc(-c3cc(Cl)cc(Cl)c3)nc3c2cnn3C)CC1	none (no result: KDM5B inhibitor, SNCA viab count, SNCA expr inhib)
NC1(C(=O)NCc2nc(-c3cccc(F)c3)c(-c3ccccn3)[nH]2)CCC1	KDM5B inhibitor inconclusive
Cc1ccc(C(=O)N[C@H]2CO[C@H]3[C@@H]2OC[C@@H]3Nc2nccc(-c3cccs3)n2)cc1	KDM5B inhibitor inconclusive
COc1ccc(C(=O)N2CCN(c3nc4c(OC)cccc4s3)CC2)cc1OC	none
CC(C)c1nn(-c2c(Cl)cccc2Cl)c2nc(Cc3ccc(OCCO)cc3)[nH]c(=O)c12	SNCA viab count inconclusive, SNCA expr inhib 0.19µM (no result: KDM5B inhibitor)
CC(C)(C)C(=O)NC1CCN(c2ccnc3ccnn23)C1 (stereo not given)	none (no result: KDM5B inhibitor)
CN(C)C[C@@H]1CN(c2ncccn2)C[C@H]1NC(=O)c1cc2ccccc2[nH]1	KDM5B inhibitor 28.2µM
